PubChem BioAssay AID1903 (Southern Research Specialized Biocontainment Screening …, 2009)
The whole screen tested about 310,000 compounds, of which about 1,200 (0.39%) were called active. No rule for the calls is given here. A selection follows. Potency and affinity values are given separately.

biological target: Large T antigen (Simian virus 40) (UniProt P03070); test: SV40 large T antigen inhibitors, biochemical (AID 1903); conditions: SV40 large T antigen ATPase/helicase inhibition assay; at 20 µM; active compounds read high
Sequence (P03070 whole entry, looked up): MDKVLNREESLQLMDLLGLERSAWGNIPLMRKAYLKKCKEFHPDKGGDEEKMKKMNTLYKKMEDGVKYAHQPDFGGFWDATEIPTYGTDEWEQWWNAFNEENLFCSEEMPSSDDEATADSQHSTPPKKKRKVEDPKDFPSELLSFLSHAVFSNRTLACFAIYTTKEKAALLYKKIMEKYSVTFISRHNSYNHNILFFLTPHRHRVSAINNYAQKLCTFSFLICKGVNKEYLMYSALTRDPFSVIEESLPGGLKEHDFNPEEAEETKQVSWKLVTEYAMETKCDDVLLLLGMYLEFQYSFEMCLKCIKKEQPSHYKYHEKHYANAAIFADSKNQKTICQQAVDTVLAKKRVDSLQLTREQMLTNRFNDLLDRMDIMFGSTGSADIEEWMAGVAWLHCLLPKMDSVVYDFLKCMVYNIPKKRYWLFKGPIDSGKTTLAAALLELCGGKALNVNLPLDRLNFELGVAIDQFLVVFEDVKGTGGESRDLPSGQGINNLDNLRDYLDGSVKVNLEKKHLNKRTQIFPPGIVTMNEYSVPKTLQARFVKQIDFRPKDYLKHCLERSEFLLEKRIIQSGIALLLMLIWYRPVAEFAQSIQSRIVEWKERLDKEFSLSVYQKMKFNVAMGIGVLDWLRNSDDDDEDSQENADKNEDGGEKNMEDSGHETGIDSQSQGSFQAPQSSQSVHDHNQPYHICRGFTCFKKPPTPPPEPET

inhibition, inactive:
S=C(Nc1ccc(Nc2ccccc2)cc1)N1CCN(c2ncccn2)CC1 26.2%, COc1cc2c(cc1O)C(Cc1ccc(O)cc1)NCC2 (stereo not drawn) 14.4%, COc1cc2c(cc1OC)C(Cc1ccc(O)cc1)NCC2 (stereo not drawn) 70.4%, c1ccc(CCc2nn3c(Cn4nnc5ccccc54)nnc3s2)cc1 -1.97%, O=C1c2ccccc2CCCC12N=NCC2c1cccc2ccccc12 (stereo not drawn) -6.72%, Cc1ncc(CO)c(/C=N/NC(=O)c2ccc(Br)cc2)c1O 3.1%, Cc1ncc(CO)c(/C=N/NC(=O)c2ccc(O)cc2)c1O 4.85%, O=C1C(Cc2ccccc2)Nc2ncnc(N3CCCCC3)c2N1Cc1ccc(Cl)cc1 (stereo not drawn) 23.8%, Oc1ccc(C2=NNC(c3ccc(O)cc3)=NN2)cc1 6.31%, Oc1ccc(-c2cccc(-c3ccc(O)cc3)n2)cc1 24.3%, C=CS(=O)(=O)c1sc(Cl)c(N2CCOCC2)c1[N+](=O)[O-] 28.6%, C=CSc1sc(Cl)c(N2CCOCC2)c1[N+](=O)[O-] 15.5%, Cc1nc(-c2ccc(C(=O)Nc3cccc(Br)c3)cc2)cs1 5.4%, O=C(O)c1cn(CCOc2ccccc2Cl)c2ccccc12 -2.87%, CCNC(=O)NC(=O)CN(C)c1ccccc1 1.38%, COc1ccc(N(CC(=O)Nc2cc(C)on2)S(=O)(=O)c2cc(C)ccc2C)cc1 -9.08%, Cc1cccc(N=Nc2cnc(N)s2)c1 14.7%, COc1cc(C(=O)O)ccc1Cl 8.61%, COc1ccc(/C=C/C(=O)N(Cc2ccccc2)c2ccccn2)cc1OC -1.52%, O=C(/C=C/c1c(F)cccc1Cl)Nc1nc2ccccc2[nH]1 9%, O=C(CS(=O)(=O)c1ccccc1)c1cc2ccccc2oc1=O 32.7%, COc1ccc2cc(C(=O)CS(=O)(=O)c3ccccc3)c(=O)oc2c1 3.93%, Cc1cc(NC(=O)c2nn3cccnc3c2Cl)no1 4.99%, Clc1ccc(-c2cnc3ccccc3n2)cc1 5.89%, CN1C(=O)[C@@H]2C[C@@]3([C@@]45C[C@H]6C(=O)N(C)[C@@H](Cc7ccccc7)C(=O)N6[C@@H]4Nc4ccccc45)c4ccccc4N[C@H]3N2C(=O)[C@@H]1Cc1ccccc1 4.57%, O=Cc1cn(CCC(=O)O)nc1-c1cccc(Cl)c1 7.59%, O=C(O)CCn1cc(/C=C2\SC(=S)NC2=O)c(-c2ccccc2)n1 1.75%, COc1ccc(C2(C(=O)Nc3cc(C)on3)CCOCC2)cc1 0.88%, O=C(O)c1cccc(Cn2c(Cl)c(/C=N/NC(=O)c3ccccc3)sc2=O)c1 7.08%, O=C(O)c1cccc(Cn2c(Cl)c(/C=N/Nc3ccccc3)sc2=O)c1 29.6%, CCC(C(=O)NC1CCCCCC1)n1nc(C)c2c(C)n(-c3ccccc3)nc2c1=O (stereo not drawn) 8.34%, COC(=O)c1ccc(NC(=O)CN(C2CCCCC2)S(C)(=O)=O)cc1 -3.48%, Cc1cc([N+](=O)[O-])ccc1N 6.27%, Cc1ccc([N+](=O)[O-])cc1N -1.11%, Cc1ccc(CN2CCN(C/C=C/c3ccc(F)cc3)CC2CCO)o1 (stereo not drawn) 19.4%, Cc1sc2ncn(CC(=O)NCc3ccco3)c(=O)c2c1-c1ccc(F)cc1 14.3%, Cc1ccc(C(=O)N2CC(C)SC2=Nc2cccc(S(=O)(=O)N(C)C)c2)cc1 (stereo not drawn) 18.9%, COc1cc(/C=N/n2c(C3CCCCC3)n[nH]c2=S)cc(Br)c1O 12.8%, CCN=C1S/C(=C\c2cc(Br)c(O)c(OC)c2)C(=O)N1CC 25.1%, CCN=c1scc(C)n1/N=C/c1ccc(O)c(O)c1O 9.52%, COc1ccc(/C=N/N2C(=O)CSC2=S)cc1Br 33.2%, COc1cc(/C=N/N2C(=O)CSC2=S)ccc1O 37.9%, CCN=c1scc(C)n1/N=C/c1ccsc1 12.1%, COc1cc(/C=N/N2CCN(Cc3ccc(Cl)cc3)CC2)cc(Br)c1O 10.9%, COc1cc(/C=N/Nc2cccc(C)c2)cc(Br)c1O 13.3%, COc1ccccc1NC(=O)c1sc2nc(N3CCOCC3)c3c(c2c1N)CCCC3 15.5%, S=c1[nH]nc(-c2ccccn2)n1/N=C/c1c(Cl)cccc1Cl 24.9%, COc1ccccc1N1CCN(C(=O)/C=C/c2ccccc2)CC1 5.64%, COc1ccc(/C=C(/C#N)C(=O)Nc2ccc(C)cc2C)cc1C(=O)O 19.8%, COc1cc(NC(=O)C2=C(N3CCOCC3)/C(=C\c3ccc(Br)cc3)CC2)cc(OC)c1OC -0.46%, O=C(Nc1ccccc1)c1cccc(S(=O)(=O)N2CCCCC2)c1 1.37%, Cn1c2ccccc2c2n[nH]c(=S)nc21 14.8%, CCOC(=O)c1c(S(=O)(=O)NCc2ccc(OC)cc2)c(C)n(C)c1C 8.6%, O=C(CSCC(=O)N1CCCCC1)OCC(=O)c1c[nH]c2ccccc12 7.84%, O=C(CSC1=NS(=O)(=O)c2ccccc2N1)NCCc1ccccc1 10.2%, COc1cc(/C=N/N2C(C)CCCC2C)cc(Br)c1O (stereo not drawn) 29.5%, O=C1CSC(=S)N1/N=C/c1cc(Br)ccc1O 19.8%, O=C1CSC(=S)N1/N=C/c1ccc(Cl)c([N+](=O)[O-])c1 29.2%, CCCCCC(=O)N/N=C/c1cc(Br)c(O)c(OC)c1 24.7%, COc1cc(/C=N/NC(=O)CC2(C)OCCO2)cc(Br)c1O 18%, COc1cc(/C=N/N=C/c2cc(OC)c(O)c(OC)c2)cc(OC)c1O 36.7%, O=C(O)/C=C/c1ccc(S(=O)(=O)Nc2ccc(C(=O)NCC(=O)O)cc2)cc1 -0.46%, Cc1ccccc1OCC(=O)N(CC(C)C)c1c(N)n(CC(C)C)c(=O)[nH]c1=O -0.915%, CCOC(=O)c1sc(Nc2ccc(F)cc2)nc1C 3.22%, O=C(Cc1ccc(Cl)cc1)Nc1ccccc1C(=O)N1CCCCC1 5.13%, Oc1cccc(/C=N/N2CCN(c3ccccn3)CC2)c1 27.9%, Cn1cccc1/C=N/N1CCN(Cc2ccc(Cl)cc2)CC1 33.2%, C(=N\N1CCN(c2ccccn2)CC1)/c1ccccn1 10.2%, Cc1ccc(/C=N/N2CCN(c3ccccn3)CC2)cc1 3.29%, Cn1cccc1/C=N/N1CCN(Cc2ccccc2Cl)CC1 36.4%, Cn1cccc1/C=N/N1CCN(c2ccccc2)CC1 26.4%, O=C1CC(NCCN2CCOCC2)C(=O)N1Cc1ccc(N2CCCC2=O)cc1 (stereo not drawn) 2.31%, O=C(CSc1nc2ccccc2o1)NCCOc1ccccc1 -0.36%, CCOc1ccc(CSCCNC(=S)Nc2ccc(OC)cc2)cc1 18.9%, CCOc1ccc(CCNC(=O)C2CC(=O)N(c3ccc4c(c3)OCCO4)C2)cc1OCC (stereo not drawn) 19.5%, O=C(NCCNc1nccc(C(F)(F)F)n1)c1cccs1 7.79%, CCN(CC)C(=O)CSc1nc2nc(C)cc(C)c2c(=O)[nH]1 3.63%, O=C(Nc1ccc(C2SCCS2)cc1)c1ccccc1 5.93%, Cn1c(N)c(C(=O)COC(=O)CC2CC3CCC2C3)c(=O)n(C)c1=O (stereo not drawn) 12.6%, Cc1ccc(Cl)cc1Nc1nc(-c2cccnc2)cs1 5.81%, Cc1cccc(C)c1NC(=O)CSCCO 7.3%, Cc1cccc(C)c1NC(=O)CSCC(=O)O 11.2%, Brc1c(CSc2nncn2-c2ccccc2)nc2sccn12 3.07%
